Test results published in publication PMC4336329 (PLoS ONE, 2015).
Hit rate of the full screen: of about 310,000 compounds, about 14,000 (4.5%) showed an effect of 50% or more. Effects have a minus sign here. This is one part of a sample in which strong results are shown more often than they occur.

These compounds were tested against human ether-à-go-go-related gene (hERG) potassium channel (human, UniProt Q12809) (assay: primary screen, population patch clamp on CHO cells stably expressing hERG; higher = less effect of the substance).
Sequence of human ether-à-go-go-related gene (hERG) potassium channel (Q12809 whole entry, looked up): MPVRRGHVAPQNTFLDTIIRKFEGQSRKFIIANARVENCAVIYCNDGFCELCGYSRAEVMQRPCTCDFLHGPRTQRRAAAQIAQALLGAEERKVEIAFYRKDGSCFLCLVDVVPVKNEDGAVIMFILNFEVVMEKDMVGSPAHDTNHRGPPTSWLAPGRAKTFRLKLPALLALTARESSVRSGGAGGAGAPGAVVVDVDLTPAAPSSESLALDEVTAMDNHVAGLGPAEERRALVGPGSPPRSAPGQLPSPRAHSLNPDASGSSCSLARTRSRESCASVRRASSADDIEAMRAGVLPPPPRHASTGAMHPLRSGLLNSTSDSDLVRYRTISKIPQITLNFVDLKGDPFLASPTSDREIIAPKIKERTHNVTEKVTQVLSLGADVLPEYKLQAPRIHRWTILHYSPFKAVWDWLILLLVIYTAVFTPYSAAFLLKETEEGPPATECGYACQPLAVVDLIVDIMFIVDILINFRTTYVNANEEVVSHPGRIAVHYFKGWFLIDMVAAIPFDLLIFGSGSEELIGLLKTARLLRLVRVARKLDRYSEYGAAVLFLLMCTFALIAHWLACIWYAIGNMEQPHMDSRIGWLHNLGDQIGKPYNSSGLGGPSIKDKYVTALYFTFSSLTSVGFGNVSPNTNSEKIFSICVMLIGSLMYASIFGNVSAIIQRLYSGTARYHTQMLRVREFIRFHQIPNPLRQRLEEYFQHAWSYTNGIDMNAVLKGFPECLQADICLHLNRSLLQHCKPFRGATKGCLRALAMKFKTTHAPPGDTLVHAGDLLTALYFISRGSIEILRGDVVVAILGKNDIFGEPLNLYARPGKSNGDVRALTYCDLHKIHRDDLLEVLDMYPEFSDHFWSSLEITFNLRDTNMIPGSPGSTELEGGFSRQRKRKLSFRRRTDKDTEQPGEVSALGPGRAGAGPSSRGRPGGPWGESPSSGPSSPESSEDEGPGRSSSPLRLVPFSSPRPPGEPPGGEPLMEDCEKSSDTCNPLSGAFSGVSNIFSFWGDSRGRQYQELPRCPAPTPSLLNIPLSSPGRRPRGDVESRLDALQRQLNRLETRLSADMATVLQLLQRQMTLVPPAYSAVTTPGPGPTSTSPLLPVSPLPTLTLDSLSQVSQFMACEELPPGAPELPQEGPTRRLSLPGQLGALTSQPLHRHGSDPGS
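Note: peak tail current of the secondary pulse compared with the same well before compound.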

| SMILES | hERG current change (%, negative = inhibition) at 10uM |
| --- | --- |
| CC(C)(C)c1csc(NC(=O)c2cccs2)n1 | -16.3% |
| Cc1ccc(C(=O)N2CCN(S(=O)(=O)c3ccc(C)cc3)CC2)cc1 | -20.1% |
| CCOC(=O)C1(CCCc2ccccc2)CCN(C(=O)CCN2CCCCC2=O)CC1 | -62.8% |
| Clc1ccc(-c2noc(/C=C/c3ccccc3)n2)cc1 | 18.2% |
| COc1ccc(NC(=O)c2ccc3ncsc3c2)c2ccccc12 | 4.56% |
| Cc1ccc(CNC(=O)CCC2CCCN(Cc3cccc4c3OCO4)C2)o1 (stereo not shown) | -63.2% |
| COc1ccc(CC(=O)Nc2ccc(-c3ccc4nnc(C)n4n3)cc2)cc1OC | 2.72% |
| COC(=O)[C@@]12CCCN1[C@H](c1ccc(-c3ccc(OC)cc3)c(OC)c1)[C@@H]1C(=O)N(C)C(=O)[C@@H]12.O=C(O)C(F)(F)F | -9.37% |
| CCOc1ccccc1CN1CCN(Cc2cccc3nonc23)CC1CCO (stereo not shown) | -73.3% |
| O=C(CN(Cc1ccccc1)S(=O)(=O)c1ccccc1)NC1CC1 | -3.03% |
| CCN(CC(=O)N1CCCCCC1)S(=O)(=O)c1ccc(Cl)cc1 | -13.5% |
| O=C(CN1CCN(S(=O)(=O)c2ccccc2)CC1)Nc1ccc(Cl)c(Cl)c1 | -16% |
| COc1ccccc1NC(=O)NCC(=O)Nc1c(C)cccc1C | 30.5% |
| Cc1ccccc1NC(=O)c1[nH]cnc1C(=O)NN | 9.21% |
| O=C(c1ccc(OC2CCN(Cc3cccc(F)c3)CC2)cc1)N1CCCCC1 | -23.4% |
| CC1(C)C(=O)Nc2ccccc2N1C(=O)COC(=O)c1ccc(Cl)c(S(=O)(=O)NCc2ccccc2)c1 | -12.8% |
| Cc1ccc2oc(C(=O)N3CCN(c4cccc(C)n4)CC3)c(C)c2c1 | 8.84% |
| CCn1c(SCc2ccc(C(=O)Nc3nccs3)cc2)nnc1-c1ccc(N)cc1 | -22.2% |
| Cc1nc2ccccc2cc1C(=O)N/N=C/c1cccs1 | -6.93% |
| C(=N\N(Cc1ccccc1)c1ccccc1)/c1ccco1 | -11.5% |
| O=C(O)C(=O)O.O=C1CCCN1CN1CCCCC1 | 0.00358% |
| COC(=O)c1cn(NC(=O)Cn2nc([N+](=O)[O-])c(Cl)c2C)c(=O)c2ccccc12 | 18.6% |

| SMILES | hERG current change (%, negative = inhibition) at 10uM |
| --- | --- |
| Cc1ccccc1N1CCN(C(=O)C2CCC(=O)N(C3CCCC3)C2)CC1 (stereo not shown) | -22.5% |
| CCOC(=O)[C@H]1[C@H]2COc3cc(OC)ccc3[C@@H]2N2C(=O)CN(Cc3ccccc3)C(=O)[C@@]12C | -8.34% |
| CC(=O)c1c(C)nc(-c2ccc(Cl)cc2)nc1NC(=O)C(C)C | -9.25% |
| CC1CCN(Cc2c(O)ccc3c(=O)c(-c4nc5ccccc5s4)c(N)oc23)CC1 | -48.5% |
| CC(=O)N1CCN(S(=O)(=O)c2cccc(C(=O)N(Cc3ccccc3)c3ccc(C)cc3)c2)CC1 | -61.2% |
| COc1ccc(CNC2CCN(Cc3ccccc3)CC2)cc1 | -54.2% |
| COc1ccccc1OCCCn1cc(C(=O)C2CC2)c2ccccc21 | -2.64% |
| O=C(N/N=C/C=C/c1ccccc1)c1cnccn1 | 6.57% |
| COc1ccc(/C=C(\NC(=O)c2ccc(C)cc2)C(=O)NCCCn2ccnc2)cc1 | -86.4% |
| Cc1ccc(SCn2nnc3ccccc3c2=O)c(C)c1 | -33.8% |
| O=C(CCC(=O)N1CCOc2ccc(Cl)cc21)N1CCN(c2ccccn2)CC1 | -57.5% |
| COc1cc2c3c(c1OC)C1(C=CC(=O)C=C1)CC3N(C(=O)c1ccccc1)CC2 (stereo not shown) | -18.6% |
| COc1ccccc1/C=N/NC(=O)CC(=O)NCc1ccccc1 | -2.25% |
| Cc1ccc(-n2c(SCC(=O)N3c4ccccc4Sc4ccccc43)nnc2-c2ccncc2)cc1 | -3.06% |
| O=C(CSc1cccc2cccnc12)N1CCCC1 | 12% |
| COc1ccc(NC(=S)N2CCC(NC(=O)c3ccco3)CC2)cc1 | -6.59% |
| CCCn1c2ccccc2c2cnn(CC(=O)NCCCOC)c(=O)c21 | -1.43% |
| CCN1CCC(NCCc2ccc(F)cc2)CC1 | -0.893% |
| Cc1ccc2c(CN3CCOCC3)cc(=O)oc2c1C | 0.23% |
| Cc1c(NC(=O)c2ccc(F)cc2)c(=O)n(-c2ccccc2)n1C | 11.2% |
| COC(=O)c1ccc(CSc2ccc3nnc(-c4ccccn4)n3n2)o1 | -62.8% |
| Cc1c(NC(=O)c2cc3nc(-c4ccc(Br)cc4)cc(C(F)(F)F)n3n2)c(=O)n(-c2ccccc2)n1C | -33.9% |

| SMILES | hERG current change (%, negative = inhibition) at 10uM |
| --- | --- |
| CN(C)S(=O)(=O)c1ccc(N2CCCC2)c(C(=O)Nc2ccccc2)c1 | -23.5% |
| Br.CCCCC1CC(CSC(=N)N)OC1=O (stereo not shown) | -1.27% |
| Cc1ccc(Cn2nnc3c(=O)[nH]c(C4CCCN(C(=O)Nc5ccc(F)cc5)C4)nc32)cc1 (stereo not shown) | -5.1% |
| Cc1csc(NC(=O)CSc2nnc(-c3ccoc3C)n2CCc2ccccc2)n1 | -59.7% |
| COc1cccc(NC(=O)Cc2ccccc2)c1 | -3.98% |
| O=C(Nc1ccc2ccccc2c1)/C(=C/c1cccc(Br)c1)NC(=O)c1ccco1 | -68.6% |
| COc1ccc(-c2cc(C)no2)cc1S(=O)(=O)N(C)c1ccc(C)cc1 | -29.6% |
| O=C(NCc1ccccc1CN1CCCC1)c1cccc(N2CCCC2=O)c1 | -3.11% |
| N#Cc1ccc(OCC(O)CN2CCN(c3ncc(C(F)(F)F)cc3Cl)CC2)cc1 (stereo not shown) | -74.6% |
| Cc1ccc(NCc2nnc(SCC(=O)N(Cc3ccccc3)C(C)(C)C)o2)c(C)c1 | -9.53% |
| CCOc1cc(CNCCCN2CCOCC2)cc(Br)c1OCc1ccccc1Cl.Cl | -64.9% |
| CCOC(=O)C1CCN(CCC(=O)Nc2ccc(C)c(C)c2)CC1 | -54.2% |
| O=C(NCCS(=O)(=O)N1CCN(c2cccc(Cl)c2)CC1)c1cc(=O)c2ccccc2o1 | 5.36% |
| Cc1ccc(C(=O)c2cc3c(cc2[N+](=O)[O-])OCCO3)cc1 | -9.5% |
| Cc1ccc(Nc2nc(=O)[nH]nc2C)cc1 | -9.45% |
| COc1ccc(CN2C(=O)CN(C3CCCCCC3)C(=O)C2c2ccc(F)cc2)cc1 (stereo not shown) | 3.27% |
| Cc1ccc(Cn2c(C)nc3c(c2=O)c2nc4ccccc4nc2n3Cc2ccco2)cc1 | 5.72% |
| CC1(C)CC(NC(=O)c2ccc3c(c2)OCO3)CC(C)(C)N1 | 4.65% |
| Cc1cc(C(=O)N/N=C/c2sc(N3CCOCC3)nc2-c2ccccc2)c(C)o1 | 8.26% |
| Cc1ccc(S(=O)(=O)N(C)c2ccc(OC(=O)CN3C(=O)NC4(CCCC4)C3=O)cc2)cc1 | -14.4% |
| CC1(c2nnc(-c3ccc(F)cc3)o2)CC(c2c(Cl)cccc2Cl)=NO1 (stereo not shown) | -37% |
| CCOc1ccccc1N1CC(C(=O)N2CCc3ccccc3C2)CC1=O (stereo not shown) | -19.4% |

| SMILES | hERG current change (%, negative = inhibition) at 10uM |
| --- | --- |
| CCC(C)NC(=O)CCC(=O)Nc1ccc2nc(N3CCOCC3)cc(C)c2c1 (stereo not shown) | 2.55% |
| CCOC(=O)c1[nH]ncc1CN1CCCC(C(=O)c2cccc3ccccc23)C1 (stereo not shown) | -45.8% |
| COc1ccc(-c2nc(SC)n(C(=O)c3ccco3)n2)cc1 | 13.7% |
| NS(=O)(=O)c1ccc(NC(NC(=O)c2cccnc2)C(Cl)(Cl)Cl)cc1 (stereo not shown) | 6.08% |
| CCOCCCn1c(=NC(=O)c2cccs2)c(C#N)cc2c(=O)n3cccc(C)c3nc21 | -74.1% |
| O=C(O)CN1CCN(CC(=O)O)CCN(CC(=O)O)CCN(CC(=O)O)CC1 | 7.18% |
| O=C(NCc1ccco1)/C(=C\c1cccc([N+](=O)[O-])c1)NC(=O)c1ccco1 | -64.7% |
| COc1ccc(C(=O)c2c(C)oc3ccc(O)c(CN4CCOCC4)c23)cc1 | -29.5% |
| CCOc1ccc(S(=O)(=O)N2CCCCC2)cc1NC(=O)CC1OC(=O)c2ccccc21 (stereo not shown) | -31.3% |
| COc1ccccc1CN(CC(=O)NCc1ccc2c(c1)OCO2)C(=O)c1csnn1 | -34.2% |
| Cc1ccc(C(=O)N[C@H](C(=O)Nc2sccc2C(N)=O)C(C)C)cc1 | 5.47% |
| Cc1ccc2c(c1)C1CN(C)CCC1N2S(=O)(=O)c1ccc(C#N)cc1 (stereo not shown) | -72.8% |
| c1ccc(CN2CCOCCOCCOCC2)cc1 | 15.6% |
| CCOc1ncccc1C(=O)OCC(=O)Nc1ccc(C)c(S(=O)(=O)N2CCOCC2)c1 | -27% |
| Cc1ccc(NC2c3ccccc3C(=O)N2c2cccnc2)cc1 (stereo not shown) | -21.5% |
| CCOc1ccc(/C=C2/C(=O)NC(=O)N(CCc3ccc(F)cc3)C2=O)cc1 | 8.76% |
| COc1ccc(-c2nnc(SC(C)C(=O)NCc3ccc4c(c3)OCO4)n2Cc2ccco2)cc1 (stereo not shown) | -55.1% |
| O=C(c1ccc(F)cc1)C1CCN(Cc2cn[nH]c2-c2ccc(F)cc2)CC1 | -75.2% |
| COc1ccc2nc(C)cc(N/N=C/c3cccc(OC)c3O)c2c1 | -13% |
